Data as given in PubChem BioAssay.
The source made the active and inactive calls. Unless noted, no rule for the calls is given here.

Key:
[1] = tested on: Wnt5a (protein binding on small-molecule microarray); experiment: small molecules binding Wnt5a protein – biophysical, small-molecule microarray, 635/667 nm fluorescence, primary screen (AID 1142); details: 635 nm fluorescence, higher = more signal;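 also: fluorescence read at 667 nm with signal to noise per printed feature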
[2] = ATP-based viability of Huh7 replicon cells – cell-based, CellTiter-Glo luminescence, basal, 48 h, cytotoxicity control for HCV replication inhibitor project, primary screen (AID 1143); details: higher = more signal, called active from +8 up or from −8 down;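 also: Huh7 hepatoma cells carrying a hepatitis C replication reporter with no stimulus; test concentration not given here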
[3] = Pseudomonas biofilm growth suppression – PAO1 strain, BacTiter-Glo luminescence, LB-PBS, primary screen (AID 1144); details: P. aeruginosa PAO1 biofilm, 12 h, higher = more signal
[4] = basal CRE-LacZ reporter activity in PC12 – cell-based, unstimulated, primary screen (AID 1145); details: no forskolin, luminescence, 4.5 h, higher = more signal, called active from +8 up or from −8 down
[5] = forskolin-driven CRE-LacZ activity in PC12 – cell-based, CRE-LacZ reporter, forskolin-stimulated, primary screen (AID 1146); details: luminescence, 4.5 h, higher = more signal, called active from +8 up or from −8 down;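 also: PC12 cells with 6xCRE LacZ reporter stimulated by forskolin 10 µM; beta-galactosidase reporter signal reflecting CREB driven transcription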
[6] = biological target: Streptavidin (Streptomyces avidinii) (UniProt P22629); experiment: compounds binding control protein streptavidin – biophysical, small-molecule microarray, 635/667 nm fluorescence, artefact control for SMM compound annotation, primary screen (AID 1147); details: higher = more signal;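 also: signal reflects streptavidin binding to arrayed compounds as a control protein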
[7] = probe aInhba binding on compound microarray – biochemical, small-molecule microarray, 635/667 nm fluorescence, primary screen (AID 1148); details: higher = more signal;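 also: score merges 667nm spot fluorescence with signal-to-noise for antibody binding to printed compounds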
Torsin-1A (Homo sapiens) [8] = biological target: Torsin-1A (Homo sapiens) (UniProt O14656); experiment: TOR1A wild-type binding on microarray – cell lysate, small-molecule microarray, lysate, 635/667 nm, primary screen (AID 1149); details: COS7 hTOR1A-WT lysate, 635 nm fluorescence, higher = more signal
Torsin-1A (Homo sapiens) [9] = biological target: Torsin-1A (Homo sapiens) (UniProt O14656); experiment: torsin A mutant lysate binding on microarrays – cell lysate, small-molecule microarray, COS7 lysate, 635/667 nm fluorescence, primary screen (AID 1150); details: COS7 hTOR1A mutant lysate, 635 nm fluorescence, higher = more signal;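 also: score pools 667 nm emission and signal to noise measuring lysate protein binding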
[10] = tested on: Sonic hedgehog protein (Shh); experiment: Sonic hedgehog microarray binding compounds – biochemical, small-molecule microarray, 635/667 nm fluorescence, primary screen (AID 1151); details: 635 nm fluorescence, higher = more signal;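 also: Shh protein binding to compounds spotted on small-molecule microarray slides; score combines spot fluorescence intensity with signal-to-noise across triplicate slides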

Sequence of Torsin-1A (Homo sapiens) (O14656 whole entry, looked up): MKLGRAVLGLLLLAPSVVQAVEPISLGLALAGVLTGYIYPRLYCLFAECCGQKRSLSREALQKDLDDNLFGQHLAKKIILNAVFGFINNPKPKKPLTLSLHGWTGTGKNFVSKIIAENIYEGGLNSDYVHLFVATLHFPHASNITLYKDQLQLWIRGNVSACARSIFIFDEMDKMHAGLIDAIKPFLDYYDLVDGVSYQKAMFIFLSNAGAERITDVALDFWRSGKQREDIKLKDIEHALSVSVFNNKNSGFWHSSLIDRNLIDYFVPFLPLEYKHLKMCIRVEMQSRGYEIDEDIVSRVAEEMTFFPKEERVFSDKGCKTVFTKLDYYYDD
Sequence of Streptavidin (Streptomyces avidinii) (P22629 whole entry, looked up): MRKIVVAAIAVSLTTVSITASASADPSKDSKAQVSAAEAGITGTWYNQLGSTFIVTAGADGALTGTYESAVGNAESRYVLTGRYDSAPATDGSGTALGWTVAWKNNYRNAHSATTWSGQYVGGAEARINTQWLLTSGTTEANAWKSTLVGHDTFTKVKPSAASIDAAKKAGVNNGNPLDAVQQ

## CCOC(=O)C1=C[C@@H](C(C)(C)C)N(S(=O)(=O)c2ccc(C)cc2)[C@H]1c1ccccc1
[1]
  composite z-score: 0.251
[2]
  z-score: -4.44 (inactive)
[3]
  z-score: 1.43 (inactive)
[4]
  z-score: 0.696 (inactive)
[5]
  z-score: -0.276 (inactive)
[6]
  composite z-score: 1.29
[7]
  composite z-score: 0.27
Torsin-1A (Homo sapiens) [8]
  composite z-score: 0.0214
Torsin-1A (Homo sapiens) [9]
  composite z-score: 0.611
[10]
  composite z-score: 0.871

## COCCOC(=O)N1C(=O)[C@@]2(c3ccccc31)[C@H](c1ccccc1OCCO)N1[C@H](c3ccccc3)[C@H](c3ccccc3)OC(=O)[C@H]1[C@@H]2C(N)=O
[1]
  composite z-score: 0.408
[2]
  z-score: -4.2 (inactive)
[3]
  z-score: -0.0116 (inactive)
[4]
  z-score: 0.272 (inactive)
[5]
  z-score: 1.86 (inactive)
[6]
  composite z-score: 1.25
[7]
  composite z-score: 0.296
Torsin-1A (Homo sapiens) [8]
  composite z-score: -0.401
Torsin-1A (Homo sapiens) [9]
  composite z-score: 1.07
[10]
  composite z-score: 1.48

## CC(C)CNC(=O)[C@@]1(c2ccc([N+](=O)[O-])cc2)CC(=O)N(C2CCCCC2)[C@@H]1c1ccc(CO)cc1
[1]
  composite z-score: 0.335
[2]
  z-score: -2.21 (inactive)
[3]
  z-score: 0.901 (inactive)
[4]
  z-score: 0.585 (inactive)
[5]
  z-score: 0.142 (inactive)
[6]
  composite z-score: -0.0755
[7]
  composite z-score: -0.153
Torsin-1A (Homo sapiens) [8]
  composite z-score: 0.442
Torsin-1A (Homo sapiens) [9]
  composite z-score: 0.0881
[10]
  composite z-score: -0.158

## C=C/C=C/[C@@H]1C(=C)CN([C@@H](Cc2ccccc2)C(=O)OC)[C@H]1[C@@H](O)Cc1ccccc1
[1]
  composite z-score: -0.0425
[2]
  z-score: -0.342 (inactive)
[3]
  z-score: -0.428 (inactive)
[4]
  z-score: 3.38 (inactive)
[5]
  z-score: 2.05 (inactive)
[6]
  composite z-score: 0.185
[7]
  composite z-score: -0.0418
Torsin-1A (Homo sapiens) [8]
  composite z-score: 0.218
Torsin-1A (Homo sapiens) [9]
  composite z-score: 0.795
[10]
  composite z-score: 0.949

## C=C(C)[C@@H]1CC=C(C(O)C2C=CC3C(=O)N(c4ccccc4)C(=O)C3N2Nc2ccc(C#N)cc2)CC1 (stereo not given in full)
[1]
  composite z-score: 0.335
[2]
  z-score: -0.133 (inactive)
[3]
  z-score: -1.68 (inactive)
[4]
  z-score: 0.433 (inactive)
[5]
  z-score: -0.345 (inactive)
[6]
  composite z-score: 1.48
[7]
  composite z-score: 0.361
Torsin-1A (Homo sapiens) [8]
  composite z-score: 0.202
Torsin-1A (Homo sapiens) [9]
  composite z-score: 0.454
[10]
  composite z-score: -0.0706

## O=C1OCC=C[C@H]2OC34C=CCN(c5ccc6ccccc6c5)C(=O)[C@H]3N(CCCCCO)C(=O)[C@@H]4[C@@H]12 (stereo not given in full)
[1]
  composite z-score: -0.137
[2]
  z-score: 0.234 (inactive)
[3]
  z-score: 0.494 (inactive)
[4]
  z-score: 0.724 (inactive)
[5]
  z-score: 0.0532 (inactive)
[6]
  composite z-score: -0.884
[7]
  composite z-score: -0.0963
Torsin-1A (Homo sapiens) [8]
  composite z-score: -1.92
Torsin-1A (Homo sapiens) [9]
  composite z-score: -1.41
[10]
  composite z-score: -0.968

## O=C1[C@@]23C=C(Br)[C@H](C[C@@H]2COC3)[C@@]12CO2
[1]
  composite z-score: 0.731
[2]
  z-score: 0.762 (inactive)
[3]
  z-score: 0.461 (inactive)
[4]
  z-score: -0.329 (inactive)
[5]
  z-score: 2.56 (inactive)
[6]
  composite z-score: -0.129
[7]
  composite z-score: -0.0986
Torsin-1A (Homo sapiens) [8]
  composite z-score: 0.283
Torsin-1A (Homo sapiens) [9]
  composite z-score: 0.276
[10]
  composite z-score: 0.497

## NC(=O)[C@@H]1[C@H]2C(=O)O[C@H](c3ccccc3)[C@H](c3ccccc3)N2[C@H](c2ccc(OCCO)cc2)[C@@]12C(=O)Nc1ccc(C#CCCO)cc12
[1]
  composite z-score: 0.257
[2]
  z-score: -0.952 (inactive)
[3]
  z-score: -0.807 (inactive)
[4]
  z-score: -0.0515 (inactive)
[5]
  z-score: -0.195 (inactive)
[6]
  composite z-score: 0.958
[7]
  composite z-score: -0.0736
Torsin-1A (Homo sapiens) [8]
  composite z-score: 0.632
Torsin-1A (Homo sapiens) [9]
  composite z-score: -0.565
[10]
  composite z-score: 0.0995

## C=CC1c2cc(O)c(OC)cc2CCN1Cc1ccc([N+](=O)[O-])o1 (stereo not given)
[1]
  composite z-score: 0.17
[2]
  z-score: -0.244 (inactive)
[3]
  z-score: 1.47 (inactive)
[4]
  z-score: -0.321 (inactive)
[5]
  z-score: -0.625 (inactive)
[6]
  composite z-score: 0.39
[7]
  composite z-score: 0.027
Torsin-1A (Homo sapiens) [8]
  composite z-score: -0.17
Torsin-1A (Homo sapiens) [9]
  composite z-score: 0.745
[10]
  composite z-score: -0.873

## Cc1nc2cc(Br)ccc2c(=O)n1Cc1cccc(O)c1
[1]
  composite z-score: 0.59
[2]
  z-score: 0.267 (inactive)
[3]
  z-score: -0.0703 (inactive)
[4]
  z-score: -1.11 (inactive)
[5]
  z-score: -0.978 (inactive)
[6]
  composite z-score: 0.57
[7]
  composite z-score: -0.0567
Torsin-1A (Homo sapiens) [8]
  composite z-score: 0.995
Torsin-1A (Homo sapiens) [9]
  composite z-score: 0.407
[10]
  composite z-score: 1.29

## COc1cc(NN2C(C(O)C3CCCCC3)C=CC3C(=O)N(c4ccccc4)C(=O)C32)cc(OC)c1OC (stereo not given)
[1]
  composite z-score: 0.316
[2]
  z-score: -2.88 (inactive)
[3]
  z-score: -0.408 (inactive)
[4]
  z-score: 0.436 (inactive)
[5]
  z-score: -0.0678 (inactive)
[6]
  composite z-score: 0.775
[7]
  composite z-score: 0.121
Torsin-1A (Homo sapiens) [8]
  composite z-score: -0.224
Torsin-1A (Homo sapiens) [9]
  composite z-score: 0.335
[10]
  composite z-score: -0.686

## CCOC(=O)C[C@H]1[C@H](OC(=O)c2ccc(-c3ccccc3)cc2)[C@@H](NC(=O)CC(C)C)c2cc(OCCCO)ccc2N1C(=O)c1ccccc1
[1]
  composite z-score: 0.121
[2]
  z-score: -0.092 (inactive)
[3]
  z-score: 0.0804 (inactive)
[4]
  z-score: 0.469 (inactive)
[5]
  z-score: -0.375 (inactive)
[6]
  composite z-score: 0.216
[7]
  composite z-score: -0.0963
Torsin-1A (Homo sapiens) [8]
  composite z-score: -0.477
Torsin-1A (Homo sapiens) [9]
  composite z-score: 0.289
[10]
  composite z-score: 1.03

## O=C1C2C=CC(C(O)c3ccc4c(c3)OCO4)N(Nc3ccccc3)C2C(=O)N1c1ccccc1 (stereo not given)
[1]
  composite z-score: 0.096
[2]
  z-score: -0.924 (inactive)
[3]
  z-score: -0.648 (inactive)
[4]
  z-score: 0.44 (inactive)
[5]
  z-score: 0.993 (inactive)
[6]
  composite z-score: 1.52
[7]
  composite z-score: 0.143
Torsin-1A (Homo sapiens) [8]
  composite z-score: -0.277
Torsin-1A (Homo sapiens) [9]
  composite z-score: 0.426
[10]
  composite z-score: 0.0743

## CCc1cccc(NC(=O)O[C@H]2[C@H](OC(=O)Nc3ccccc3)[C@H](OC(=O)Nc3ccccc3)[C@@H](OC)O[C@@H]2CO)c1
[1]
  composite z-score: 0.428
[2]
  z-score: -6.02 (inactive)
[3]
  z-score: -0.0223 (inactive)
[4]
  z-score: 1.03 (inactive)
[5]
  z-score: -1.2 (inactive)
[6]
  composite z-score: 1.03
[7]
  composite z-score: 0.212
Torsin-1A (Homo sapiens) [8]
  composite z-score: -0.417
Torsin-1A (Homo sapiens) [9]
  composite z-score: 0.778
[10]
  composite z-score: 0.0653

## CN1C(=O)C2C(C1=O)C1C=C(CCCO)C2C(C2CC2)N1Cc1cc2c(cc1Br)OCO2 (stereo not given)
[1]
  composite z-score: 0.0949
[2]
  z-score: -1.57 (inactive)
[3]
  z-score: -0.0766 (inactive)
[4]
  z-score: 1.26 (inactive)
[5]
  z-score: 2.6 (inactive)
[6]
  composite z-score: 0.838
[7]
  composite z-score: 0.0569
Torsin-1A (Homo sapiens) [8]
  composite z-score: 1.2
Torsin-1A (Homo sapiens) [9]
  composite z-score: 1.5
[10]
  composite z-score: 0.265

## CC(C)[Si]1(C(C)C)OCc2cc(-c3ccc(-c4ccc(Cl)c(Cl)c4)o3)nc(CCc3ccccc3)c21
[1]
  composite z-score: 0.0947
[2]
  z-score: -1.53 (inactive)
[3]
  z-score: -0.612 (inactive)
[4]
  z-score: -0.0247 (inactive)
[5]
  z-score: 1.6 (inactive)
[6]
  composite z-score: -0.884
[7]
  composite z-score: -0.179
Torsin-1A (Homo sapiens) [8]
  composite z-score: -0.696
Torsin-1A (Homo sapiens) [9]
  composite z-score: -0.436
[10]
  composite z-score: 0.3

## C=CCN1C(=O)[C@]2(O[C@H](CCO)[C@@H]([Si](C)(C)c3ccc(OC)cc3)[C@@H]2C)c2cc(NC(=O)c3ccc(OC)cc3)ccc21
[1]
  composite z-score: 0.211
[2]
  z-score: -7.99 (inactive)
[3]
  z-score: -0.236 (inactive)
[4]
  z-score: 15.2 (active)
[5]
  z-score: -1.43 (inactive)
[6]
  composite z-score: 0.535
[7]
  composite z-score: 0.0541
Torsin-1A (Homo sapiens) [8]
  composite z-score: 0.598
Torsin-1A (Homo sapiens) [9]
  composite z-score: 0.726
[10]
  composite z-score: 2.11

## CC(C)=CCCC(C)=CC(O)C1C=CC2C(=O)N(c3ccccc3)C(=O)C2N1Nc1ccccc1F (stereo not given)
[1]
  composite z-score: 0.151
[2]
  z-score: -2.83 (inactive)
[3]
  z-score: -1.45 (inactive)
[4]
  z-score: -0.0228 (inactive)
[5]
  z-score: 0.358 (inactive)
[6]
  composite z-score: 1.17
[7]
  composite z-score: 0.0047
Torsin-1A (Homo sapiens) [8]
  composite z-score: -0.216
Torsin-1A (Homo sapiens) [9]
  composite z-score: -0.0306
[10]
  composite z-score: 0.396

## CCOC(=O)C1=CC[C@@H](c2ccccc2)N(S(=O)(=O)c2ccc(C)cc2)[C@H]1C=Cc1ccccc1
[1]
  composite z-score: -0.109
[2]
  z-score: -2.35 (inactive)
[3]
  z-score: 0.17 (inactive)
[4]
  z-score: -0.0696 (inactive)
[5]
  z-score: 0.521 (inactive)
[6]
  composite z-score: 0.261
[7]
  composite z-score: 0.0713
Torsin-1A (Homo sapiens) [8]
  composite z-score: 0.0331
Torsin-1A (Homo sapiens) [9]
  composite z-score: -0.0749
[10]
  composite z-score: -0.723
